CYP2C19 act: cytochrome P450 2C19 (human) activation; AID 1025; activation factor at 5 µM; P33261; 96,000 tested, under 10 active; recombinant CYP2C19, luciferin-H EGE luminescence; active compounds read high; 0 = fully inhibited enzyme, 1 = untreated enzyme;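 active = activation factor of at least 2 at 5 µM in the primary screen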
CYP2C9 act: increases human cytochrome P450 2C9 activity; P11712; recombinant CYP2C9, luciferin-H conversion, luminescence; active compounds read high; factor 1 = untreated enzyme, 0 = blocked; activation factor at 5 µM; 96,000 tested, 1.4% active; AID 1024;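 active = activation factor of 2 or more for CYP2C9 at a 5 µM dose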
CYP2C19 inhib: blocks human cytochrome P450 2C19. CYP2C19 Supersomes, luciferin-H EGE luminescence, 30 min. 96,000 tested, 21% active. inhibition, % at 5 µM. P33261. AID 778;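 active = CYP2C19 inhibition above a set limit at 5 µM in the primary screen, cut at about 50% in these data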
CYP2C9 inhib: inhibitors of human CYP2C9. P11712. CYP2C9 Supersomes, luciferin-H conversion, luminescence. inhibition, % at 5 µM. 96,000 tested, 20% active. AID 777;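 active = blocking of liver enzyme CYP2C9 beyond about 50% at 5 µM, limit read from the data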
sEH inh: blocks human soluble epoxide hydrolase activity | 91,000 tested, 0.34% active | recombinant human sEH enzymatic activity assay | P34913 | AID 707 | inhibition, % at 2 µM; in the data active = inhibition above about 80%
Target sequence (P34913 whole entry, looked up): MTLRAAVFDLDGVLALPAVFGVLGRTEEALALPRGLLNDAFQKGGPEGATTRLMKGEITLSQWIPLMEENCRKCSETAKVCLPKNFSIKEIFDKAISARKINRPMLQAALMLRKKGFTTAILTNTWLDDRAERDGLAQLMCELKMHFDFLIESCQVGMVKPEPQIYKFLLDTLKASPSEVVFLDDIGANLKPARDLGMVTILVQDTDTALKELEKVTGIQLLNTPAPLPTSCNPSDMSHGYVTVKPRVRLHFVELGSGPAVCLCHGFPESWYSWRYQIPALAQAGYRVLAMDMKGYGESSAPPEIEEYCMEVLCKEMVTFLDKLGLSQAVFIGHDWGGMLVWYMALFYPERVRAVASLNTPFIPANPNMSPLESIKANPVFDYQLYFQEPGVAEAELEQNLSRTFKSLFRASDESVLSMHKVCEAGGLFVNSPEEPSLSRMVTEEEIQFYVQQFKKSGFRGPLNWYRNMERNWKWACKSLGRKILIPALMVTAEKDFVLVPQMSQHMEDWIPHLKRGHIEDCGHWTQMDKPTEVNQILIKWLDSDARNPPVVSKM
sEH act: increases human soluble epoxide hydrolase activity | 91,000 tested, 0.04% active | activation, % at 2 µM | purified human sEH enzymatic activity, activator screen; in the data active = activation above about 37%
A number is an active result; n = inactive; x = no result given. This is a sample that favours compounds with a hit; in the whole collection about 27% have one here.

SMILES	CYP2C19 act	CYP2C9 act	CYP2C19 inhib	CYP2C9 inhib	sEH inh	sEH act
CC(=O)Nc1ccc(NC(=O)CN(c2cccc(C)c2)S(C)(=O)=O)cc1	n	n	52.2	n	n	n
Cc1cc2n(n1)C(c1sccc1C)Nc1c(C)cccc1-2 (configuration not stated)	n	n	n	n	n	n
CCCOC(=O)CCn1c(=S)oc2ccccc21	n	n	89.7	n	x	x
CC(C)(C)c1ccc(C(=O)N/N=C/c2cccc(Cl)c2)cc1	n	n	76	n	n	n
CCC(C)N(C(=O)COC(=O)c1[nH]c(C)c(C(C)=O)c1C)C1CCS(=O)(=O)C1 (configuration not stated)	n	n	n	n	n	n
COc1ccccc1NS(=O)(=O)c1cc(C(=O)NCc2ccco2)ccc1C	n	n	61.1	n	n	n
CC(C)Oc1cccc(-c2nnc(SCC(=O)Nc3ccc4c(c3)OCCO4)n2N)c1	n	n	50.3	70.6	n	n
COc1ccc(OC)c(/C=N/NC(=O)CC2C(=O)NN=C2C)c1 (configuration not stated)	n	n	n	n	n	n
COC(=O)c1ccc(NC(=O)CNS(=O)(=O)c2cccs2)cc1	n	n	65	n	n	n
CC(CCc1ccccc1)NC(=O)c1ccc(Cl)nc1 (configuration not stated)	n	n	n	n	n	n
CCOc1ccc(C2C(C(=O)c3cccs3)=C(O)C(=O)N2CCCn2ccnc2)cc1 (configuration not stated)	n	n	n	73.4	n	n
Nc1c(NCc2ccccc2)c2ccccc2oc1=O	n	n	97	73	n	n
CCC(C(=O)Nc1nccs1)c1ccccc1 (configuration not stated)	n	n	69	n	x	x
Cc1ccc2nc(NC(=O)CSc3nc4c(c(=O)n3C)SC(C)C4)sc2c1 (configuration not stated)	n	n	n	68.3	n	n
CCCn1c(N)c(C(=O)CSc2nnc(C3CC3)n2Cc2ccccc2)c(=O)[nH]c1=O	n	n	n	59	n	n
CC(=O)NC(CCS(C)(=O)=O)C(=O)N1CCc2ccccc21 (configuration not stated)	n	n	n	n	n	n
Cc1nn(-c2ccccc2)c(Cl)c1/C=C1\SC(=S)NC1=O	n	n	n	76	n	n
COCCNC(=O)CN(c1cc(C(F)(F)F)ccc1Cl)S(C)(=O)=O	n	n	58	n	n	n
O=C(Nc1ccc(S(=O)(=O)N2CCC(C(=O)NC3CCCCC3)CC2)cc1)c1ccco1	n	n	n	n	n	n
O=C(c1ccc(F)cc1)N1CCN(Cc2ccccc2Br)CC1	n	n	97.5	68.9	n	n
NC(=O)c1ccc(OCC(F)(F)C(F)(F)C(F)(F)C(F)(F)C(F)(F)C(F)F)cc1	n	n	55.2	n	n	n
O=C(Oc1ccccc1)c1ccc(COC(=O)c2cnccn2)cc1	n	n	n	56.3	n	n
CCn1c(SCC(=O)Nc2cc(C)on2)nnc1-c1ccncc1	n	n	72.7	n	n	n
Cc1ccc(Nc2nc(N)nc(CN3CCN(C)CC3)n2)cc1	n	n	n	n	n	n
O=C(/C=C/c1cc([N+](=O)[O-])ccc1OC(F)F)NCc1ccc(Cl)cc1	n	n	n	n	n	n
SMILES	CYP2C19 act	CYP2C9 act	CYP2C19 inhib	CYP2C9 inhib	sEH inh	sEH act
O=C(O)COCC(=O)Nc1ccc2c(c1)CCC2	n	n	n	n	n	n
CCC(CC)c1nnc(NC(=O)c2cccc(S(=O)(=O)N3CCc4ccccc43)c2)s1	n	n	n	75.5	n	n
S=C(Nc1ccccc1)Nc1ccc(Cl)cc1Cl	n	n	58.3	n	n	n
COCc1cc(C)n(CC(=O)Nc2ccccc2C(=O)OC)c(=O)c1C#N	n	n	n	n	n	n
O=C(NNC(=O)[C@@H]1CCCC[C@@H]1C(=O)O)c1cccs1	x	x	x	x	n	n
Cc1cccc(N2CCN(C(=O)C3CCN(S(=O)(=O)c4cccnc4)CC3)CC2)c1C	n	n	n	n	n	n
Fc1ccc(NC(=S)N2CCCc3ccccc32)cc1	n	n	n	n	n	n
OC(CCCCN1CCCCC1)c1ccccc1 (configuration not stated)	n	n	n	n	n	n
Cc1c(C=O)c2ccccc2n1CC(=O)N1CCc2ccccc2C1	x	x	x	x	n	n
CC1Cc2ccccc2N1C(=O)CCNS(=O)(=O)c1cccc2nsnc12 (configuration not stated)	n	n	88	n	n	n
O=C(Nc1ccccc1)c1ccc(S(=O)(=O)N(CCO)CCO)cc1	n	n	n	n	n	n
COc1ccc(NC(=O)c2ccccc2O)c(OC)c1	n	n	60	53	n	n
O=C(CN1C2CCCC1CC(NC(=O)c1ccco1)C2)Nc1ccccc1 (configuration not stated)	n	n	87	95	n	n
COCCCN1CN(S(=O)(=O)c2ccc(Cl)cc2)c2nc3ccccc3nc21	n	n	98	99	n	n
O=C1CC(N2CCC(c3nc4ccccc4s3)CC2)C(=O)N1 (configuration not stated)	n	n	n	n	n	n
Cc1ccc(CNC(=O)CCS(=O)(=O)c2ccc(Br)s2)cc1	n	n	n	n	n	n
Cc1ccc(C(=O)NC(=S)Nc2cc(C(F)(F)F)ccc2Cl)cc1	n	n	n	n	n	n
CCCc1nnc(SCc2ccc(OC)cc2)n1N	n	n	51.2	n	n	n
Cc1ccc(SCCNC(=O)CN2C(=O)c3ccccc3S2(=O)=O)cc1	n	n	61	79	x	x
Cc1ccc(-n2ncc(C(=O)NCc3ccc4c(c3)OCO4)c2NC(=O)c2ccco2)cc1C	n	n	64.3	86.6	n	n
COc1ccc(C(C[N+](=O)[O-])c2c(-c3ccccc3)cc3ccccn23)cc1OC (configuration not stated)	n	n	n	n	n	n
COc1ccccc1C(=O)N1CCN=C1c1ccccc1	n	n	n	n	n	n
O=C1c2ccccc2C(O)N1c1cccnc1 (configuration not stated)	n	n	n	n	n	n
O=C(CN1C(=O)CSC1=O)N1CCc2ccccc2C1	n	n	n	n	n	n
Cc1cccc(/C(N)=N/OC(=O)CCc2ccccc2)c1	n	n	n	53.9	n	n
Cc1ccc(NC2=CC(=O)OC(C)C2)cc1 (configuration not stated)	n	n	n	n	n	n
Cn1cccc1Cc1nnc(SCC(=O)Nc2ccc(F)cc2F)n1-c1ccc(F)cc1	n	n	52	58	n	n
